Compound activity: PubChem BioAssay, several laboratories
Mtb BioA inh: blocks M. tuberculosis BioA enzyme activity; purified M. tuberculosis BioA enzyme, plate reader; inhibition, % at 9.99 µM; 360,000 tested, 0.096% active; AID 602481; in the data active = inhibition above about 40%
Mtb FBA inh: inhibits M. tuberculosis FBA enzyme; P9WQA3; purified M. tuberculosis FBA, fluorescence read-out; inhibition, % at 1 µM; 360,000 tested, 2.3% active; AID 588726;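 note: 0% = vehicle and 100% = reference inhibitor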
Target sequence (P9WQA3 whole entry, looked up): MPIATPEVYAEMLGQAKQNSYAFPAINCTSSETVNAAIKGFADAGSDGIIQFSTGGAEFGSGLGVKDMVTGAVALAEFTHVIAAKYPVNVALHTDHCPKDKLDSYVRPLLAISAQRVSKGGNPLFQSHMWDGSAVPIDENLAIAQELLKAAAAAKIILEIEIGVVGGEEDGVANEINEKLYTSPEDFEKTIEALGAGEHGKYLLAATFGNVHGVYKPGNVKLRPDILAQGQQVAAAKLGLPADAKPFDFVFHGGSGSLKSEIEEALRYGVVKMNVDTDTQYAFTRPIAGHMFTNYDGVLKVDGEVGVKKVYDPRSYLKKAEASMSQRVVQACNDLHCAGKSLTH
BH1578 lux ind: inducers of Vibrio cholerae quorum light production without autoinducers. V. cholerae BH1578 lux reporter, luminescence, 6 h. activation, % at 18.7 µM. 350,000 tested, 0.16% active; in the data active = activation mostly above about 9.7%, no sharp cut-off
GDH-TPI counter-1: counter-screen for M. tuberculosis FBA inhibitors: GDH-TPI coupled enzymes; GDH-TPI coupled enzyme counterscreen, NADH absorbance; inhibition, % at 4.8 µM; 360,000 tested, 1.2% active; in the data active = inhibition above about 30%;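 note: 0% = DMSO wells and 100% = wells lacking the enzyme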
Mtb FBA confirm: Mtb FBA inhibition, confirmed | shares compounds with Mtb FBA inh | purified M. tuberculosis FBA, fluorescence read-out | inhibition, % at 1 µM | 5,600 tested, 78% active | AID 651616;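 note: 0% = vehicle wells and 100% = reference inhibitor wells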
GDH-TPI counter-2: counter-screen for M. tuberculosis FBA inhibitors: GDH-TPI coupled enzyme inhibition. inhibition, % at 1 µM. shares compounds with Mtb FBA inh. AID 652141. GDH-TPI coupled enzyme counterscreen, fluorescence. 5,600 tested, 81% active; in the data active = inhibition above about 10%
GDH-TPI dose: GDH-TPI dose response counter-screen for Mtb FBA. shares compounds with Mtb FBA inh. GDH-TPI coupled enzyme assay, fluorescence, artifact counterscreen. IC50, µM. 170 tested, 79% active. AID 652145; call rule not given here
The depositor's hits bear a star; i = inactive; · = no result shown; + = active, no number. The list is not random: actives were taken first. Their share in the collection is about 3%. Cut-off read from the data, not from the text of the source, unless noted: active = inhibition above about 27%; inactive = the rest.

SMILES	Mtb BioA inh	Mtb FBA inh	BH1578 lux ind	GDH-TPI counter-1	Mtb FBA confirm	GDH-TPI counter-2	others
COc1ccc(OC)c(/C=N/NC(=O)CSc2cc(C)nc3c(OC)cccc23)c1	·	29.7*	-0.2	9.5	49.7*	35.3*
O=c1oc2ccccc2c2c1ccc1ccccc12	2.1	28.6*	1.5	13.6	51.4*	42.8*
O=C(CSc1nc2nc(-c3cccs3)cc(C(F)(F)F)c2c(=O)[nH]1)NCc1ccco1	5.1	94.8*	-1.2	7.4	1.8	-8.3
CCCCC(=O)Nc1cc(N(C)C)nc2ccccc12	-0.2	34.6*	0.7	13.8	+	+
Cc1ccc2cc3cc(C(=O)NCCCN4CC(C)CC(C)C4)oc3nc2c1 (stereo unspecified)	-1.2	85.1*	3.4	13.6	56.3*	36.2*
CCCn1nnnc1SCC(=O)N1CCOCC1	-3.4	-0.1	i	0.9	·	·
COc1ccc(NC(=O)CCS(=O)(=O)c2ccc3c(c2)CCN3C(C)=O)cc1	0.1	-1.0	-0.3	7.8	·	·
CC(C)NC(=O)Nc1ccc2c(c1)C(=O)N([C@H](C)CO)C[C@@H](C)[C@@H](CN(C)C(=O)Nc1ccccc1)OCCCC[C@@H](C)O2	-1.5	·	·	·	·	·
CCC(C)NC(=O)CCc1c(C)nc2c(c(C)nn2-c2ccccc2)c1C (stereo unspecified)	-0.1	44.4*	i	3.5	50.5*	33.9*
COC(=O)c1ccc(C2C(C#N)=C(C)NC3=C2C(=O)CC(C)(C)C3)cc1 (stereo unspecified)	13.3	75.0*	2.1	12.8	81.9*	51.5*
O=C(Cc1ccc(Cl)cc1)Nc1cccc(-c2nnc(-c3ccco3)o2)c1	-2.0	7.8	-0.7	20.1	·	·
CCCN1C[C@@H](C)[C@@H](OC)CN(C)C(=O)c2cc(NS(C)(=O)=O)ccc2OC[C@@H]1C	-1.0	·	·	·	·	·
C[C@H]1CN([C@@H](C)CO)C(=O)c2cc(-c3ccccc3F)cnc2O[C@H]1CN(C)Cc1cccc(C(=O)O)c1	3.2	·	·	·	·	·
C(=C\c1ccco1)/C1=NN(c2ccccc2)C(c2ccco2)C1 (stereo unspecified)	·	39.9*	4.5	11.7	+	+
Cc1ccc(-c2nc3c(=O)n(C)c4ccccc4c3o2)cc1	-0.2	34.7*	-0.2	7.7	2.3	-1.9
O=C(/C=C/c1cn(-c2ccccc2)nc1-c1cccnc1)N1CCCC1	·	1.1	i	3.5	·	·
C[C@H]1CN([C@@H](C)CO)S(=O)(=O)c2ccc(-c3cccc(C(=O)N(C)C)c3)cc2O[C@H]1CN(C)C	0.6	·	·	·	·	·
C[C@@H]1CN([C@@H](C)CO)C(=O)c2cccc(NC(=O)C3CC3)c2O[C@H]1CN(C)Cc1ccc(-c2ccccc2)cc1	2.4	·	·	·	·	·
C[C@@H]1CN([C@@H](C)CO)C(=O)c2cc(-c3cccnc3)cnc2O[C@@H]1CN(C)C(=O)Nc1ccc(C(F)(F)F)cc1	3.3	·	·	·	·	·
Cc1ccc2nc(-c3ccsc3)c(NC3CCCC3)n2c1	4.1	27.7*	-0.5	8.8	17.8	13.9*
Nc1ccc(C#Cc2c(-c3ccsc3)oc3ccc(N4CCOCC4)cc23)cc1	-1.1	40.8*	i	21.6	101.7*	74.9*
COc1ccc2nc3c(cc2c1)c(NC(=O)CC(C)C)nn3CC(C)C	-6.4	14.7	i	1.3	·	·
Cc1cccc(C(C)C)c1NC(=O)COC(=O)COc1ccc2c(C)cc(=O)oc2c1	·	30.1*	2.0	5.5	8.3	-0.2
O=C(NC1CCC1)[C@H]1[C@H](CO)[C@H]2Cn3c(ccc(-c4ccccc4)c3=O)[C@H]2N1Cc1ccccn1	2.4	·	·	·	·	·
O=C(Cn1c(=O)oc2ccccc21)N1CCN(c2ccc(N3CCOCC3)nn2)CC1	3.6	28.4*	-0.3	14.1	132.0*	80.1*
SMILES	Mtb BioA inh	Mtb FBA inh	BH1578 lux ind	GDH-TPI counter-1	Mtb FBA confirm	GDH-TPI counter-2	others
COc1ccc(NC(=O)Nc2ccc3c(c2)C(=O)N([C@@H](C)CO)C[C@@H](C)[C@@H](CN(C)Cc2ccc(C(=O)O)cc2)OCCCC[C@@H](C)O3)cc1	1.6	·	·	·	·	·
COc1ccc2oc(C(=O)OCC(=O)N3C(C)CCCC3C)c(C)c2c1 (stereo unspecified)	-1.1	39.5*	1.4	-3.1	40.5*	45.3*
O=C(c1cc(-c2cccs2)nc2ccccc12)N1CCN(S(=O)(=O)c2cccc(F)c2)CC1	-1.3	37.6*	-0.7	14.8	122.8*	91.8*
CCN(CC)CCN(Cc1cc2cc3c(cc2[nH]c1=O)OCO3)C(=S)NCCOC	-1.0	33.5*	1.8	26.4	31.6*	31.6*
N#CCC(=O)N/N=C/c1ccc(N2N=C(c3ccccc3)CC2c2ccccc2)cc1 (stereo unspecified)	-3.5	84.7*	-2.2	3.7	11.8	4.6	GDH-TPI dose=0.285*
Cc1ccc(S(=O)(=O)Nc2ccc3c(c2)C(=O)N([C@H](C)CO)C[C@H](C)[C@H](CN(C)C(=O)CCC(F)(F)F)OCCCC[C@@H](C)O3)cc1	2.0	·	·	·	·	·
Nc1nc2ccccc2cc1S(=O)(=O)c1ccccc1	-0.9	51.3*	2.8	-2.5	115.7*	98.0*
O=Cc1ccc(N2N=C(c3ccccc3)CC2c2ccccc2)cc1 (stereo unspecified)	-3.1	86.3*	5.6	7.0	135.7*	89.5*
COc1ccc2c(c1)[nH]c1c(=O)n(/N=C/C3C(C)C=C(C)CC3C)c(=O)[nH]c12 (stereo unspecified)	·	5.6	i	6.8	·	·
COc1ccc(CN(C)C[C@@H]2Oc3c(NS(=O)(=O)c4cccs4)cccc3C(=O)N([C@@H](C)CO)C[C@@H]2C)cc1	8.1	·	·	·	·	·
Cc1ccc(-c2ccc3c(c2)O[C@@H](CN(C)S(C)(=O)=O)[C@H](C)CN([C@H](C)CO)S3(=O)=O)cc1	7.5	·	·	·	·	·
O=c1c(-c2ccc3c(c2)OCCO3)coc2c(CN3CCOCC3)c(O)ccc12	0.8	14.4	-5.3	7.9	·	·
CCCN1[C@H](C(=O)N2CCN(C)CC2)[C@@H](CO)[C@@H]2Cn3c(ccc(-c4ccccc4F)c3=O)[C@@H]21	-1.3	·	·	·	·	·
CCOC(=O)C1CCN(C(=O)COC(=O)c2oc3ccc(OC)cc3c2C)CC1	0.2	40.1*	-0.3	-5.7	85.6*	46.5*
Cc1cc(C)cc(NC(=O)Nc2ccc3c(c2)C(=O)N(C)[C@@H]2CC[C@H](CC(=O)O)O[C@H]2CO3)c1	-2.8	·	·	·	·	·
CN(C)CC(=O)Nc1ccc2c(c1)[C@@H]1C[C@H](CC(=O)NCc3cccnc3)O[C@H](CO)[C@@H]1O2	-1.1	·	·	·	·	·
COc1ccc(C(=O)N/C(=C\c2cn(S(=O)(=O)N(C)C)c3ccccc23)C(=O)NCCCn2ccnc2)cc1	-0.4	-2.0	-2.9	13.8	·	·
Nc1cccc2cc(S(=O)(=O)O)ccc12	-0.6	39.3*	5.6	15.8	4.6	5.0
CCOC(=O)c1[nH]c2ccc(OC)cc2c1NC(C)=O	-3.2	34.2*	i	8.4	5.0	-2.5
OCCCNc1ncnc2sc3c(c12)CCN(Cc1ccccc1)C3	7.9	71.8*	0.0	10.9	76.2*	61.9*
